Shown are actives, neighbours in structure and some others; about 3% of the full set was active somewhere.
Tau fluor cs: counter-screen for tau fibril formation inhibitors; tau K18 P301L Alexa594 fluorescence, heparin fibrillization; Potency, µM (titrated, usually from 57.7 µM), for inactives: at the top dose activity change, negative = decrease; hit rate 0.93% among 280,000; also: potency is read from the fitted curve at half-maximal effect; nearly all actives have a fitted effect of over 55% in size
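Human tau K18 P301L (15 uM unlabeled, 0.24 uM Alexa 594-labeled) in 100 mM sodium acetate pH 7 with 20 uM heparin, 6 hr at 37 C. ThT 30 uM added, 1 hr ambient; Alexa 594 FP and total fluorescence read at 555/632 nm.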
Tau fibril FP: tau fibrillization inhibition (FP). P10636. Potency, µM (top dose mostly 57.7 µM), for the others: at the highest dose activity, negative = inhibition, hits mostly inhibitors. AID 1468. hit rate 0.39% among 280,000. K18 P301L tau heparin fibrillization, Alexa594 FP, 6 h; also: potency is read from the fitted curve at half-maximal effect; nearly all actives have a fitted effect of over 55% in size
Target sequence (P10636 561-689 P618L limits assumed): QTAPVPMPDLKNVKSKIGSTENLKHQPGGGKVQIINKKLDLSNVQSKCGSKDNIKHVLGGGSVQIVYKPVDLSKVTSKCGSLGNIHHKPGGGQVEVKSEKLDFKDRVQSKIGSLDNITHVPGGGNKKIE
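K18 P301L tau (15 uM unlabeled/0.24 uM Alexa 594-labeled, final) + compound + heparin 20 uM final; 100 mM NaOAc pH 7; 6 hr 37 C; ThT 30 uM final added, 1 hr RT; FP ex 555/em 632 nm.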
KDM4E inh: blocks human JMJD2E demethylase activity; B2RXH2; JMJD2E catalytic domain, FDH-coupled NADH fluorescence (FDH is formaldehyde dehydrogenase); Potency, µM (highest dose often 57.1 µM), inactives show at the highest dose activity change, negative = inhibition, hits mostly inhibitors; hit rate 1.6% among 230,000; active = well fitted inhibition curve with a large enough effect, not every such curve was filed as active; inconclusive = small, poorly fitted or top-dose-only effect, or another doubt; inactive = no such curve, though single readings can be large or run the other way;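 also: potency is read from the fitted curve at half-maximal effect; 0% = wells with enzyme and -100% = buffer wells without enzyme; nearly all actives have a fitted effect of over 50% in size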
Target sequence (B2RXH2 1-337 limits assumed): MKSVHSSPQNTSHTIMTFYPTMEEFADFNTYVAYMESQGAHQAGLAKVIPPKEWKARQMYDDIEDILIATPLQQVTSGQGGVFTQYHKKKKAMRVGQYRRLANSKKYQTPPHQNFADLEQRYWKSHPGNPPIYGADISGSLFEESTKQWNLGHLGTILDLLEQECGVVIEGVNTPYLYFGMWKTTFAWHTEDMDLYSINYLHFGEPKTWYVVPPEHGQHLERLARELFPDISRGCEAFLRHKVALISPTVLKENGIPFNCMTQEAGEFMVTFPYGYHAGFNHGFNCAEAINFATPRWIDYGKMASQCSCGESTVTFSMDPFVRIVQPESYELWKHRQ
FBPA coupling cs: coupling enzyme interference in Giardia aldolase counter-screen | hit rate 0.67% among 290,000 | coupling enzyme system counterscreen, AmpLite Red fluorescence | activity change, negative = inhibition, % at 58.2 µM, hits read low; in the data active = activity change below about -30%
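Counterscreen of the coupled detection system alone, without aldolase: glyceraldehyde-3-phosphate coupling enzymes plus AmpLite Red readout. Compounds at 57.5 uM final, 10 min RT preincubation, 20 min RT reaction, fluorescence 525/598 nm.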
Tau fibril ThT: inhibitors of human tau fibril formation, thioflavin T binding; recombinant tau K18 P301L (four-repeat tau fragment), heparin-induced fibrillization, ThT fluorescence; Potency, µM (doses to about 57.4 µM), for inactives: at the highest dose activity, negative = inhibition, most hits filed as inhibitors; hit rate 2.1% among 270,000; AID 1460; also: potency is read from the fitted curve at half-maximal effect; nearly all actives have a fitted effect of over 55% in size
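In this qHTS, human K18 P301L tau is incubated with compound and heparin for 6 hr at 37 C, and Thioflavin T fluorescence then reports fibril load.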
Numbers without * were called inactive; u = inconclusive; x = not tested or not shown; [ ] = another dose, or the depositor's remark. Unless noted, calls follow the shape of the dose curve; as a rule, active = well fitted curve in the direction sought with a large enough effect; inconclusive = small, poorly fitted or top-dose-only effect, or another doubt; inactive = no such curve, though single readings can be large; an effect the other way counts as inactive or inconclusive. Unless noted, % is scaled to controls: 0 for no effect and ±100 for the full control effect.

SMILES | Tau fluor cs | Tau fibril FP | KDM4E inh | FBPA coupling cs | Tau fibril ThT
CCC1CCCCN1CCCNC(=O)c1ccc2c(c1)N(Cc1ccccc1F)C(=O)c1ccccc1S2(=O)=O (stereo unspecified) | -23.1% | -0.5% | x | x | 2.4%
Cc1ccc(C(=O)O)cc1N=Cc1cc(Br)cc(Br)c1O | -9.6% | -20.9% | u | 4.9 | 14.1µM*
COc1ccc(C(NC(=O)C(C)C)c2ccc3cccnc3c2O)cc1 (stereo unspecified) | -5.4% | 9.1% | 28.2µM* | 0.8 | x
CCOc1ccc(NC(=O)CC2C(=O)N(c3ccc(F)cc3)C(=O)N2CCc2sccc2C)cc1 (stereo unspecified) | u | -14.1% | x | x | 2.6%
O=C(Nc1ccc(S(=O)(=O)N(Cc2ccccc2)c2ccccc2)cc1)c1ccccc1F | -26.1% | u | x | x | 12.4%
Nc1ccccc1N=Nc1ccccc1N | x | x | x | 0.8 | x
Oc1ccc(NCc2ccc(OCc3ccccc3)cc2)cc1 | u | -7.0% | x | -10.3 | u
COc1cccc(C(=O)Nc2ccc(S(=O)(=O)N(Cc3ccccc3)c3ccccc3)cc2)c1 | u | 10µM* | x | x | 0.5%
COc1ccc(NC(=O)c2cc(-c3ccc(F)cc3)no2)cc1OC | u | 1.4% | x | x | 0.9%
O=C(Cc1ccc(NC(=O)N2CCCCc3ccccc32)cc1)NCc1ccccc1 | -4.9% | -7.6% | x | x | -12.0%
CN(C)c1ccc(/C=N/NC(=O)c2ccc3nc[nH]c3c2)cc1 | u | -12.4% | u | 2.8 | 4.47µM*
Cc1ccc(C)c2[nH]c(=O)c(C(c3nnnn3Cc3ccco3)N3CCc4ccccc4C3)cc12 (stereo unspecified) | -18.2% | u | u | -34.0* | 31.6µM*
Nc1ccc(N=Nc2ccc(N)cc2)cc1 | -20.3% | 1.1% | -6.5% | -0.5 | 11.2µM*
NC(=O)c1ccc(N=C2C(=O)Nc3ccc([N+](=O)[O-])cc32)cc1 | -5.6% | u | -3.7% | -30.0* | u
CCN(CC)c1nc(N)c2c(N)n(-c3ccccc3C)c(=S)c(C#N)c2c1C#N | -7.4% | -5.0% | 1.9% | 0.6 | 3.7%
O=C(c1cccs1)N(Cc1cccnc1)c1nc2ccc(F)cc2s1 | u | -14.8% | x | x | -17.2%
Cc1[nH]n(S(=O)(=O)Cc2ccccc2)c(=O)c1N=Nc1ccccc1Cl | -22.3% | 10.6% | 6.8% | 5.9 | 15.8µM*
C=CCn1c(CNc2ccccc2)nnc1SCC(=O)N/N=C/c1ccc(O)cc1O | -29.1% | 7.6% | 22.4µM* | 4.1 | -20.2%
CC(=O)Nc1ccc(N2CCCC2)cc1 | u | u | u | -31.5* | 28.2µM*
CCc1ccc(CNC(=O)c2ccc3c(c2)nc2n3CCOC2)cc1 | -7.1% | -0.2% | x | x | -4.6%
CN1CCc2c(sc3c2C(=O)NC(c2cccs2)N3)C1 (stereo unspecified) | -18.2% | u | u | -5.5 | 12.6µM*
CCN1C(=O)/C(=C/C=C2/Sc3ccc4ccccc4c3N2CCO)SC1=S | u | -7.9% | 3.0% | -2.0 | u
O=C(Nc1ccc(S(=O)(=O)N(Cc2ccccc2)c2ccccc2)cc1)c1ccc(F)cc1 | u | 10µM* | x | x | 8.3%
O=C(Cc1cccs1)N1CCC(c2nc3c(nnn3Cc3ccccc3Cl)c(=O)[nH]2)CC1 | -3.3% | 4.6% | -4.7% | 1.9 | -7.4%
C/C(Cn1nnc([N+](=O)[O-])n1)=N\NC(=O)c1ccncc1 | -1.6% | -3.3% | 12.4% | -40.3* | -9.2%
SMILES | Tau fluor cs | Tau fibril FP | KDM4E inh | FBPA coupling cs | Tau fibril ThT
Oc1ccc(/C=N/n2c3ccccc3c3ccccc32)cc1 | 14.1µM*[quencher] | u | -8.3% | 4.3 | 35.5µM*
CC1CCN(c2nc(Cl)nc(Nc3ccc([N+](=O)[O-])cc3)n2)CC1 | 8.91µM*[quencher] | u | -3.3% | -7.1 | u
CC(C)c1ccc(NS(=O)(=O)c2ccc3[nH]cc(C(=O)N4CCC(C(N)=O)CC4)c(=O)c3c2)cc1 | -12.9% | -7.1% | -10.5% | 10.3 | -9.8%
O=[N+]([O-])c1cc(C(F)(F)F)ccc1NCCNC(=S)Nc1ccc(Cl)cc1 | 7.08µM*[quencher] | 20µM* | -3.5% | -3.4 | 11.2µM*
Cc1ccc(OCc2nc(-c3ccc(C(=O)N4CCN(c5cccc(C(F)(F)F)c5)CC4)cc3)oc2C)cc1 | -12.8% | 8.4% | x | x | -14.0%
COc1cc(/C=C(\C#N)c2nc3ccccc3[nH]2)cc(Br)c1OCc1ccc(F)cc1 | u | u | u | -4.1 | u
CCCCNC(=O)NS(=O)(=O)c1ccc(C(=O)O)cc1 | x | x | x | -0.6 | x
C/C=C1/C(=O)C[C@@H]2[C@H]3CCC4=CC(=O)CC[C@]4(C)[C@@H]3CC[C@]12C | -6.1% | -8.9% | x | x | u
O=C(N/N=C/c1cccnc1)c1cccc(S(=O)(=O)Nc2cccc(Cl)c2)c1 | -4.2% | 8.6% | -10.4% | 1.0 | -4.0%
Cc1ccc(Oc2cc(NC(=O)CCCn3nc([N+](=O)[O-])c(Cl)c3C)cc([N+](=O)[O-])c2)cc1 | 7.94µM*[quencher] | 3.6% | -3.3% | 0.0 | -8.0%
CCOC(=O)c1ccc(NC(=O)Nc2ccc(F)cc2)cc1 | u | u | 2.7% | -1.4 | u
Nc1ccccc1NC1CCCCC1 | u | -6.8% | 14.1µM* | -4.0 | 22.4µM*
COC(=O)/C(C#N)=C/c1c[nH]c2ccccc12 | -19.0% | -9.2% | -3.0% | 0.2 | -12.9%
CCc1cc(-c2[nH]ncc2-c2ccc3c(c2)OCO3)c(O)cc1O | 14.1µM*[quencher] | u | u | -9.2 | u
COc1cc2cc3c4cc(OC)c(OC)cc4cc[n+]3c(C)c2cc1OC | -13.1% | -6.9% | u | -6.3 | u
O=S1(=O)C=C(Sc2nc3cc(Cl)ccc3o2)c2ccccc21 | 7.08µM*[quencher] | 25.1µM* | u | -0.6 | u
CC(=O)NCCc1ccc(O)c(O)c1 | u | u | 17.8µM* | x | u
Cc1cccc(NC(=O)c2c(NC(=O)C(F)(F)F)sc3c2CCCCC3)c1 | u | 11.0% | x | x | 15.8µM*
CC(/C=C1\SC(=S)N(C(C(=O)O)c2ccccc2)C1=O)=C\c1ccccc1 (stereo unspecified) | -12.9% | -13.5% | -0.7% | 6.0 | 31.6µM*
CC(C)(O)[C@@H]1CCC[N+]2(C)CCCC[C@H]12 (stereo partly specified) | -0.2% | 5.6% | -28.9% | -1.6 | -2.5%
O=C1CC(c2ccc(O)c(O)c2)Oc2cc(O)cc(O)c21 (stereo unspecified) | -21.0% | -0.7% | 28.2µM* | -1.8 | u
CC(C)(C)c1ccc(OCCn2cc(C(=O)c3ccco3)c3ccccc32)cc1 | u | u | x | x | -11.5%
COc1ccc(OC)c(S(=O)(=O)N/N=C\c2c[nH]c3ccccc23)c1 | x | x | x | -2.5 | x
COc1ccc(Cl)cc1NC(=O)Cn1c(=O)n(Cc2ccco2)c(=O)c2cccnc21 | -25.1% | u | x | x | 10.2%
Cc1ccc(CSC2=NC(C)(C)Nc3ccccc32)c(C)c1 | 14.1µM*[quencher] | 3.8% | x | x | u
O=c1c(N2CCN(c3ccccc3)CC2)csc2ccc(Cl)cc12 | u | -13.1% | x | x | 12.6µM*

Compound activity: PubChem, National Center for Advancing Translational Sciences (NCATS)
